INS-1E GSIS act: GLuc luminescence reporter in INS-1E cells, primary screen for activators of glucose-dependent secretion of insulin | hit rate 0.61% among 370,000 | INS-1E GLuc reporter insulin secretion, 2-3 h | activation, % at 16.6 µM;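 active means lowest replicate activation of at least 40%, so every replicate reaches that level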;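 further: 0% = median of neutral control wells and 100% = median of IBMX positive control wells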
PAX8 reporter: inhibitors of PAX8 transcriptional activity in RMG-I cells; RMG-I TPO-luciferase reporter, SteadyGlo, 24 h; inhibition, % at 12.6 µM; hit rate 1.2% among 360,000; AID 652154;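 active means mean replicate inhibition at least 60% with every replicate also reaching 60%; inconclusive means only one of the two criteria is met; inactive means mean below 60% and not all replicates reaching 60%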;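 further: luciferase light reporting Pax8 driven TPO promoter activity; plate controls were median of neutral control wells for no effect and mitoxantrone controls for full effect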
EWS-Fli block: inhibitors of EWS/Fli oncoprotein transcriptional activity | A673 NR0B1-luciferase reporter, viability-normalised | AID 651661 | inhibition, % at 12.6 µM | hit rate 0.67% among 350,000;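 active means mean inhibition of at least 50% after viability correction, with every replicate also passing that limit; inconclusive means mean reaches 50% but only one of two replicates passes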;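 further: firefly luciferase signal divided by Alamar Blue viability fluorescence both relative to DMSO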
PGC1a acetyl inh: lowers PGC1a acetylation signal in U2OS cells; inhibition, % at 15.6 µM; AlphaScreen anti-acetyl-lysine; with virally co-expressed GCN5 acetyltransferase; hit rate 0.17% among 350,000;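 active means every replicate shows inhibition of at least 40%; inconclusive means mean inhibition at least 40% but some replicate below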;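 further: 0% = neutral control wells and 100% = positive control wells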
HIV Env fusion: HIV envelope-mediated fusion inhibition. HeLa-JRFL Env/CEM21 cell fusion, luciferase. hit rate 1.1% among 360,000. inhibition, % at 12.3 µM;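 active means mean replicate inhibition score of at least 50 and every replicate individually at or above 50; inconclusive means only one of the two criteria met; inactive means mean below 50 and not all replicates reaching 50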;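 further: 0% = plate neutral controls and 100% = maraviroc near 300 nM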
CFTR F508del cor: CFTR F508del correction in bronchial cells | CFBE cells, YFP halide quenching; stimulated with forskolin plus potentiator P3; % fluorescence drop versus neutral controls | activity (quench increase), % at 7.58 µM | hit rate 0.36% among 350,000;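 active means mean added fluorescence quench of at least 8% versus neutral control, with both replicates also reaching 8%; inconclusive means only one of the mean or replicate conditions met; inactive means mean below 8% and not both replicates reaching 8%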;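 further: cells transiently co-express mutant CFTR-F508del with the halide-sensitive YFP; corrector assay measuring rescue of mutant channel to the surface after 24 h compound exposure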
* hit, by the source's call; ? = inconclusive; nt = no result shown; [ ] = another dose, or the depositor's remark. Compounds with a hit are over-represented: about 2.7% of the library has one in this group of screens.

SMILES	INS-1E GSIS act	PAX8 reporter	EWS-Fli block	PGC1a acetyl inh	HIV Env fusion	CFTR F508del cor
Cc1nc2ccccc2c2oc(C(=O)N3CC(C)CC(C)C3)cc12 (configuration not stated)	1.3	17.9	3.5	-11.4	1.7	3.7
C[C@@H]1CN([C@H](C)CO)C(=O)c2cc(NC(=O)CCC(F)(F)F)ccc2O[C@@H]1CN(C)Cc1ccc2c(c1)OCO2	13.2	-22.2	-6.0	-14.2	4.6[16.7 µM]	-2.7
Cc1cc(C)cc(OCC(=O)N(C)CC(=O)Nc2ccc(N3CCOCC3)cc2)c1	6.5	75.1*	4.5	-11.4	-6.8	0.3
Cc1c(CC(=O)O)c(=O)oc2c(C)c(OCc3ccccc3)ccc12	0.9	-7.0	5.0	5.0	-8.2	-4.2
CCOC1=C/C(=C/c2c(N)n3nc(CC(=O)N4CCCCC4)sc3nc2=O)C=CC1=O	-17.7	-3.9	nt	15.2	-3.0	0.1
CC(C)(C)c1ccc(OCC(=O)Nc2ccc3c4c(cccc24)C(=O)NC3=O)cc1	13.8	7.8	38.8	-2.4	39.8	19.8*
Cc1ccc(S(=O)(=O)Nc2ccc3c(c2)C(=O)N([C@H](C)CO)C[C@H](C)[C@@H](CN(C)C(=O)Nc2ccc(C(F)(F)F)cc2)OCCCC[C@H](C)O3)cc1	6.6	41.3	-3.0	14.4	8.2[16.7 µM]	-0.8
CCN(CC)S(=O)(=O)c1ccc(C(=O)N(c2ccccc2)C2C=CS(=O)(=O)C2)cc1 (configuration not stated)	nt	-1.5	-9.5	46.1*	8.9	1.9
N#C[C@@H]1[C@@H](c2ccc(-c3ccncc3)cc2)[C@@H](CO)N1C(=O)C1CCCC1	4.8	-5.1	4.3	-2.5	2.7[16.7 µM]	-0.6
CC(=C\C(=O)O)/C(=C/c1ccc(C)o1)C(=O)O	-6.7	76.0*	3.8	nt	nt	-1.6
CCOc1ccc(S(=O)(=O)NCc2ccccn2)cc1NC(=O)c1ccccc1	8.8	13.2	58.0*	-1.6	-9.2	6.3
CN(CCO)c1cc(Sc2nc3ccccc3s2)c2nonc2c1[N+](=O)[O-]	164.2*	nt	53.5*	15.8	nt	2.1
Cc1noc(C)c1NC(=O)N(C)C[C@H]1Oc2cc(C#CCC3CCCC3)ccc2S(=O)(=O)N([C@@H](C)CO)C[C@H]1C	10.3	3.7	-9.0	-3.3	nt	-3.2
O=C(C[C@H]1CC[C@@H]2[C@H](COC[C@@H](O)CN2S(=O)(=O)c2ccccc2)O1)NCc1ccc2c(c1)OCO2	-15.7	1.8	3.7	4.1	nt	-2.3
COc1ccccc1-n1c(C)nnc1SCC(N)=O	nt	-0.1	nt	nt	16.4	nt
CC(=O)Nc1nc(-c2ccc3c(c2)CC(C)N3C(=O)C2CC2)c(C)s1 (configuration not stated)	-2.2	-7.3	-15.0	12.0	58.6*	0.2
COc1cccc(CNC(=O)C[C@@H]2C=C[C@@H](NC(=O)C3CCOCC3)[C@H](CO)O2)c1	-11.8	0.4	-1.0	4.2	-0.7[16.7 µM]	3.6
CO[C@H]1CN(C)C(=O)c2cc(NC(=O)c3nc4ccccc4s3)ccc2OC[C@H](C)NC[C@H]1C	6.6	6.9	-24.8	-2.2	nt	-3.8
CNC[C@H]1Oc2c(NC(C)=O)cccc2C(=O)N(C)C[C@@H]1C	-5.7	nt	nt	nt	nt	nt
C[C@H]1CCCCO[C@@H](CN(C)C(=O)C2CCCCC2)[C@@H](C)CN([C@@H](C)CO)C(=O)c2cc(NC(=O)Nc3ccccc3)ccc2O1	-14.0	27.8	10.0	2.1	63.7*[16.7 µM]	0.1
NC1=NC[C@@H](Cc2ccc(O)cc2)N1CCC12CC3CC(CC(C3)C1)C2	183.6*	-14.2	13.3	5.6	8.4	-0.4
CO[C@@H]1CN(C)C(=O)c2cc(NS(=O)(=O)c3ccccc3Cl)ccc2OC[C@H](C)NC[C@@H]1C	-4.2	nt	-4.0	-3.4	4.9[16.7 µM]	-1.6
CC(C)N=C(NS(=O)(=O)c1ccccc1)C(Cl)(Cl)Cl	-6.5	96.4*	47.5	-12.3	-106.6	nt
C/C=C/c1ccc([C@@H]2[C@@H](CO)N3C(=O)CN(C(=O)c4cccc(F)c4)C[C@@H]23)cc1	15.8	nt	nt	12.5	nt	1.9
Nc1ncnc2c1ncn2C1O[C@H](CO)[C@@H](O)[C@@H]1O (some centres not stated)	-0.2	-7.1	9.3	-0.1	-2.5	3.5
SMILES	INS-1E GSIS act	PAX8 reporter	EWS-Fli block	PGC1a acetyl inh	HIV Env fusion	CFTR F508del cor
C=CC[C@]12CCc3ccccc3C1N(c1ccc(C(=O)OCC)cc1)C2=O (some centres not stated)	-13.9	12.2	6.1	nt	61.5*	0.8
COc1ccc(N2C(c3ccsc3)=Cc3cc4c(cc3C2c2c[nH]c3ccccc23)OCO4)cc1 (configuration not stated)	-51.7	73.0*	11.2	nt	5.1	-0.1
C[C@H](CO)N1C[C@H](C)[C@H](CN(C)C(=O)Nc2ccc(C(F)(F)F)cc2)OCCCC[C@H](C)Oc2ccc(NS(=O)(=O)c3ccc(F)cc3)cc2C1=O	19.8	72.3*	6.0	6.9	58.8*[16.7 µM]	4.2
Cc1ccc(Oc2ncc(-c3ccc(Cl)cc3)cn2)cc1	45.9*	nt	nt	8.8	nt	nt
O=c1cc(-c2ccc(O)c(-c3c(O)cc(O)c4c(=O)cc(-c5ccc(O)cc5)oc34)c2)oc2cc(O)cc(O)c12	nt	-5.7	3.1	nt	nt	3.3
O=C(Nc1ccc(F)cc1)Nc1ccc2c(c1)[C@@H]1C[C@H](CC(=O)N3CCCCC3)O[C@H](CO)[C@@H]1O2	-7.7	7.2	13.3	-4.6	89.8*[16.7 µM]	-2.3
Cc1ccc(S(=O)(=O)N(Cc2cc3ccccc3[nH]c2=O)c2cccc(C)c2)cc1	-11.8	21.1	?	6.7	23.2	14.4*
COc1ccc2oc(C(=O)N3CCN(c4ncccn4)CC3)c(C)c2c1	40.5	-10.3	nt	nt	-3.6	-0.8
C[C@H]1CN([C@@H](C)CO)C(=O)Cc2cc(NC(=O)CCC(F)(F)F)ccc2O[C@H]1CN(C)S(=O)(=O)c1ccc(Cl)cc1	-15.0	?	55.9*	1.8	-270.6[16.7 µM]	5.1
COc1ccc2oc(C(=O)N3CCN(C(=O)c4ccco4)CC3)c(C)c2c1	-7.7	11.2	0.1	-2.8	-4.3	14.3*
CC(C)NC(=O)N(C)C[C@H]1Oc2cc(C#CC(C)(C)O)ccc2S(=O)(=O)N([C@H](C)CO)C[C@@H]1C	18.9	nt	-2.8	12.9	-32.3[16.7 µM]	-2.5
COc1ccc2cc(CNCCOCCOCCNCc3ccc4cc(OC)ccc4c3)ccc2c1	12.4	117.2*	55.6*	nt	3.0	1.8
COc1ccc(NS(=O)(=O)c2ccc(N3CCCC3)c(NC(=S)Nc3cccc(C)c3C)c2)cc1	-11.4	-14.8	nt	nt	148.7*	nt
c1ccc(Cn2nnc3c(N4CCCCCC4)ncnc32)cc1	nt	-21.5	-42.4	9.9	18.8	-1.5
CCC(=O)Nc1ccc2c(c1)C(=O)N(C)C[C@@H](OC)[C@H](C)CN(CC1CCCCC1)[C@@H](C)CO2	-18.4	nt	-5.7	-17.8	nt	1.4
COc1cccc(NC(=O)C2(C)CCN2C(C)C)c1OC (configuration not stated)	7.9	7.4	6.0	-5.9	-5.7	0.0
c1ccc(Cn2nnc3c(N4CCc5ccccc54)ncnc32)cc1	86.2*	-10.4	nt	4.8	-126.7	nt
COc1ccccc1S(=O)(=O)N(C)C[C@@H]1OCc2ccccc2-c2c(n(C)c3ccccc23)C(=O)N([C@H](C)CO)C[C@@H]1C	8.3	21.4	-2.7	-18.4	32.2[16.7 µM]	2.8
COc1ccc(NC(=O)Nc2ccc3c(c2)C(=O)N([C@H](C)CO)C[C@@H](C)[C@H](CN(C)C(=O)Nc2ccc(OC)cc2)O3)cc1	9.2	-7.3	4.2	8.1	4.1[16.7 µM]	-0.1
CNC[C@@H]1Oc2ccc(N(C)C)cc2C(=O)N(C)C[C@H]1C	-4.1	nt	nt	nt	nt	nt
COc1ccc(CN(C)C[C@H]2OCCCC[C@@H](C)Oc3ccc(NC(=O)Nc4ccc(F)cc4)cc3C(=O)N([C@H](C)CO)C[C@H]2C)cc1	-29.6	51.8	67.1*	-4.9	-16.6[16.7 µM]	-0.9
COc1ccc(CNc2nc3nc(C)cc(C)n3n2)cc1OC	nt	nt	nt	-14.2	-7.5	nt

Screens deposited in PubChem by Broad Institute.
